Measurements reported in PubChem BioAssay (NCATS).
Active and inactive are the calls of the source. Calls come from the whole dose curve.

Test: qHTS drug screen for cell cycle checkpoint inhibitors in PARPi-resistant BRCA-mutant ovarian cancer cell lines. (AID 1963452)
Conditions: PEO1/OlaR viability, CellTiter-Glo luminescence, 96 h; for Z-AUC: stronger effect = lower value
In short: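 PEO1, PEO4 and PEO1/OlaR ovarian cancer cells, 600 per well, exposed 96 h at 37C to a dilution series. Viability read by CellTiter-Glo luminescence, normalized to DMSO and empty wells; activity summarized as Z-AUC.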

[1] = measured here: PEO1 parental Z-AUC
Potency is the fitted concentration of half-maximal effect.

| SMILES | Z-AUC | Z-AUC [1] | Z-AUC (measured here: PEO4 Z-AUC) | Potency |
| --- | --- | --- | --- | --- |
| CC1CNc2c(cccc2S(=O)(=O)N[C@@H](CCCN=C(N)N)C(=O)N2CC[C@@H](C)C[C@@H]2C(=O)O)C1 (some centres not stated) | 1.14 (inactive) | 0.686 | 1.06 |  |
| CC[C@@H]([C@H](C)O)n1ncn(-c2ccc(N3CCN(c4ccc(OCC5CO[C@@](Cn6cncn6)(c6ccc(F)cc6F)C5)cc4)CC3)cc2)c1=O (some centres not stated) | 0.357 (inactive) | -0.0959 | -0.133 |  |
| O=C(Nc1cccc(Cl)c1)Nc1ncc(CCNc2ncnc3ccsc23)s1 | -0.664 (inactive) | -1.1 | -1.17 |  |
| CC1=C[C@@H]2[C@@H]([C@@H](O)C[C@@]3(C)[C@H]2C[C@@H](C)[C@]3(O)C(=O)CO)[C@@]2(C)Cc3cnn(-c4ccccc4)c3C=C12 | -1.56 (inactive) | -0.109 | -1.25 |  |
| CNC(=O)c1cc(Oc2ccc(NC(=O)Nc3ccc(Cl)c(C(F)(F)F)c3)c(F)c2)ccn1 | 0.96 (inactive) | 0.462 | 0.496 |  |
| COc1cc(F)c(C(C)C)cc1-c1ccc(C(F)(F)F)cc1CN1C(=O)O[C@H](c2cc(C(F)(F)F)cc(C(F)(F)F)c2)[C@@H]1C | 0.469 (inactive) | 0.239 | 0.327 |  |
| N#Cc1ccc(Oc2ccc3c(c2)COB3O)cc1 | 0.18 (inactive) | 0.583 | 0.594 |  |
| CN(C)c1ccccc1CN1CCCN(Cc2ccccc2N(C)C)C1c1ccncc1 | -0.339 (inactive) | 0.0487 | -0.169 |  |
| CN(C)CC[C@H](CSc1ccccc1)Nc1ccc(S(=O)(=O)NC(=O)c2ccc(N3CCN(Cc4ccccc4-c4ccc(Cl)cc4)CC3)cc2)cc1[N+](=O)[O-] | -0.74 (inactive) | 0.0363 | -1.54 |  |
| CN1CCN(c2ncc(-c3cc(Cl)cc(Cl)c3Cl)c(N)n2)CC1 | -0.667 (inactive) | -0.953 | -0.943 |  |
| O=C(CC12CC3CC(CC(C3)C1)C2)Nc1cccc2nc(NCCNCCO)ccc12 | 0.783 (inactive) | 0.506 | 0.728 |  |
| CC(=O)NCCC(=O)N[C@@H](CCC(N)=O)C(=O)N[C@@H](CO)C(=O)N[C@@H](CCC(N)=O)C(=O)N[C@@H](CCC(N)=O)C(=O)N[C@H](C(=O)N[C@@H](Cc1ccccc1)C(=O)N[C@]1(C)CCCCCCC=CCCC[C@@](C)(C(=O)N[C@@H](CCC(N)=O)C(=O)N[C@@H](CC(N)=O)C(N)=O)NC(=O)[C@H](CC(C)C)NC(=O)[C@H](CC(C)C)NC(=O)[C@@H](CCCNC(=N)N)NC(=O)[C@H](Cc2c[nH]c3ccccc23)NC(=O)[C@H](CC(C)C)NC(=O)[C@H](CC(N)=O)NC1=O)[C@H](C)O | -0.975 (inactive) | -0.536 | -0.428 |  |
| O=C1C(c2c(O)[nH]c3ccccc23)=Nc2ccccc21 | 0.207 (inactive) | 0.824 | 0.396 |  |
| Cc1cnc(CNC(=O)c2c(=O)c3ccc(N4CCCN(C)CC4)nc3n3c2sc2ccccc23)cn1 | -0.335 (inactive) | -0.603 | 0.0193 |  |
| CCOC(=O)c1c(CSc2ccccc2)n(C)c2cc(Br)c(O)c(CN(C)C)c12 | 0.838 (inactive) | 0.193 | 0.129 |  |
| COc1ccc(CCC(=O)Nc2nc3ccc(Cl)cc3s2)cc1OC | -1.42 (inactive) | -0.917 | -0.954 |  |
| CN(C)c1ccc(-c2nc3ncc(Cl)c(N4CCN(CC(=O)Nc5nccs5)CC4)c3[nH]2)cc1 | -1.63 (inactive) | -1.25 | -1.61 |  |

| SMILES | Z-AUC | Z-AUC [1] | Z-AUC (measured here: PEO4 Z-AUC) | Potency |
| --- | --- | --- | --- | --- |
| Cc1cccc(-c2[nH]c(C(C)(C)C)nc2-c2ccc3c(c2)OCO3)n1 | -0.37 (inactive) | -0.0617 | 0.278 |  |
| Cc1ccccc1-n1c(Cn2nc(-c3cccc(O)c3)c3c(N)ncnc32)nc2cccc(C)c2c1=O | -1.13 (inactive) | -0.546 | -0.912 |  |
| CC[C@H](C)n1cc(C)c2c(C(=O)NCc3c(C)cc(C)[nH]c3=O)cc(-c3ccc(N4CCNCC4)nc3)cc21 | 1.9 (inactive) | 1.58 | 1.72 |  |
| CCNC(=O)c1noc(-c2cc(C(C)C)c(O)cc2O)c1-c1ccc(CN2CCOCC2)cc1 |  | -1.81 | -1.08 | 24.5 nM (active) |
| CCc1cc(-c2n[nH]c(C)c2-c2ccc3c(c2)OCCO3)c(O)cc1O | 0.644 (inactive) | 0.497 | 0.316 |  |
| CN1c2ccccc2C(=O)N2CCc3c([nH]c4ccccc34)C21 (configuration not stated) | 0.807 (inactive) | -0.272 | -0.128 |  |
| N#CC1(c2cccc(C(=O)Nc3cc(Oc4ccc5nc(NC(=O)C6CC6)sc5n4)ccc3F)c2Cl)CC1 | -0.948 (inactive) | -1.21 | -0.816 |  |
| CNC(=O)c1cc(COc2nnc(Nc3ccc(Cl)cc3)c3ccoc23)ccn1 | 0.731 (inactive) | 0.432 | 0.337 |  |
| Nc1ccn([C@@H]2O[C@H](CO)[C@@H](O)[C@H]2O)c(=O)n1 | 0.821 (inactive) | 1.45 | 1.4 |  |
| NS(=O)(=O)c1ccc(Nc2nc(OCC3CCCCC3)c3[nH]cnc3n2)cc1 | -1.43 (inactive) | -0.91 | -1.12 |  |
| O=[N+]([O-])c1ccc(Nc2ccccc2-c2ccccc2)c2nonc12 | 0.186 (inactive) | 0.785 | 0.946 |  |
| C[C@@H](N)c1ccc(C(=O)Nc2ccnc3[nH]ccc23)cc1 | 0.345 (inactive) | 0.635 | 0.729 |  |
| O=C(Nc1cccc(C(F)(F)F)c1)Nc1cc(S(=O)(=O)NC2CC2)ccc1-c1ccsc1 | -0.117 (inactive) | -0.289 | -0.479 |  |
| c1cc(OCCN2CCCCC2)cc(-c2n[nH]c3ccc(-c4ncn[nH]4)cc23)c1 | -0.663 (inactive) | -0.209 | -0.626 |  |
| C[C@@]1(C(=O)Nc2ccc(F)nc2)CCCN1c1nc(Nc2cc(C3CC3)[nH]n2)c2cccn2n1 | 0.31 (inactive) | 0.238 | -0.135 |  |
| NC(=O)c1noc([C@H](CCCC2CCCCC2)CC(=O)NO)n1 | 1.33 (inactive) | 0.607 | 0.522 |  |
| O=C(O)c1ccc(O)c2ncc(N3CCOCC3)cc12 | -0.152 (inactive) | -0.649 | -0.698 |  |
